Experiment [1] can be described thus: circadian clock period modulators, cell-based, LOPAC library, luminescence reporter (AID 2774; call rule not given here;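 note: values are relative to mean of DMSO wells on each plate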). The conditions noted are these: circadian reporter cells, at 7 µM, actives lie on both sides.
The nature of experiment [2]: hESC survival regulators, cell-based (AID 493140; call rule not given here;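 note: cells exposed to compounds for four days before counting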). As to conditions: human embryonic stem cell survival screen; stronger effect = higher value.
Experiment [3] is described as follows: liver-stage malaria parasite growth inhibition, primary screen, cell-based, HepG2, luciferase luminescence, HepG2 viability (AID 624349; in the data active = parasite load remaining mostly below about 12%, no sharp cut-off; inactive = mostly above about 10%;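 note: 100% = mean of DMSO negative control wells on the same plate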). The conditions noted are these: P. berghei liver stage in HepG2, luciferase luminescence, concentration not given here; parasite load remaining: stronger effect = lower value; viability: measured here: HepG2 viability without parasites.

The subject of experiment [4] is Hepatitis C virus NS3 helicase. In words: HCV NS3 helicase inhibitors, primary screen, biochemical, fluorescence polarization, LOPAC1280 library (AID 687035; in the data active = inhibition above about 37%). As to conditions: Purified HCV NS3 helicase, Cy5-dT15 ssDNA binding fluorescence polarization; stronger effect = higher value; concentration not given here. A general note: In fluorescence polarisation assays a small probe gives low polarisation when free and higher when bound to something large.

Experiment [5] can be described thus: Cy5 fluorescence quenching or enhancement artefacts, artefact control for HCV NS3 helicase inhibitor project, biochemical, LOPAC1280 (AID 687037; call rule not given here). As to conditions: Cy5-DNA-NS3h complex fluorescence interference counterscreen. (The purpose of a counterscreen is to sort out artefacts and off-target activity.)
In experiment [6] the test system is Aerobactin synthetase IucA (Klebsiella pneumoniae). The experiment is described as follows: IucA aerobactin synthetase inhibitors, biochemical, Tocris library, absorbance (AID 1345561; call rule not given here;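 note: 100% = enzyme without compound and 0% = no enzyme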). As to conditions: purified IucA enzyme assay, absorbance (OD) read-out; stronger effect = lower value;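 tested at 8 µM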.
Experiment [7] is described as follows: sensitizers of A549 cells to miR-34 induction, primary screen, imaging, A549 dox-inducible miR-34, nuclei and caspase counts (AID 1347080;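 active = compounds whose cell count with miR-34 switched on is under 0.7 times the count with it off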). The conditions noted are these: A549 miR-34 inducible, Hoechst nuclei count, 48 h.
Experiment [8] can be described thus: inhibitors of Cryptococcus chitosan production, flow cytometry, Cibacron Brilliant Red staining (AID 1347148; call rule not given here;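 note: compound exposure lasted three days at 37 degrees C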). The conditions noted are these: Cryptococcus neoformans chitosan, stronger effect = lower value; at 10 µM unless noted. (Flow cytometry measures light scatter and fluorescence of single cells or particles in a stream.)
Experiment [9] is described as follows: phospholipid biosynthesis inhibitors in animal cells, primary screen, cell-based, LOPAC library, screen 4 (AID 1347384; call rule not given here). The conditions noted are these: phospholipid biosynthesis inhibition screen, at 10 µM.
Experiment [10] can be described thus: viability rescue of complex I mutant cybrids, primary screen, cell-based, galactose medium, ATP luminescence (AID 1645843;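 active = z-score of at least 1.8 in each of two replicates, scored against plate mean and spread of sample wells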;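 note: positive z means more ATP and so rescue of galactose-driven cybrid death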). As to conditions: complex I mutant cybrid cells, 72 h, stronger effect = higher value.
The nature of experiment [11]: survival rescue of mitochondrial mutant cells in low glucose, primary screen, MELAS cybrids, Rieske KO mouse fibroblasts, CellTiter-Glo (AID 1508586;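 active = mean z-score across replicates of 1.96 or higher in either the MELAS or the Rieske mutant cell line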;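 note: z relative to plate mean and SD of compound and empty wells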).
Experiment [12] in a line: modifiers of HSF1 nuclear foci, imaging, Selleck Cancer Library (AID 1347162; in the data active = plate-normalised HSF1 focus index below about 0.46). As to conditions: human cells, at 10 µM; SSMD: measured here: HSF1 foci SSMD mean; cell count: measured here: cell number; plate-normalised HSF1 focus index: stronger effect = lower value.
A short description of experiment [13]: ovarian cancer cell viability with rucaparib, profiling panel, oncology-focused library, rucaparib conditional (AID 1508598). The conditions noted are these: patient-derived ovarian cancer cells, CellTiter-Glo viability, 144 h, stronger effect = lower value.
Where [14] appears, read: stronger effect = lower value, cell number ratio, induced over uninduced.
[15] abbreviates: measured here: relative caspase fold change +Dox/-Dox.
Setting [16] is: measured here: total cells with miR-34 induction, stronger effect = lower value.
[17] abbreviates: measured here: total cells without miR-34 induction.

Each structure is given as a SMILES string. Several values for one entry are separate records, joined by “and”; a condition that tells them apart may be missing. Equal entries are not always repeated. Activity calls are given as the source filed them.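 Rule for the calls, unless noted: active = normalized viability below 100% at a tested concentration; inactive = the rest.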

Regarding `O=Nc1c(-c2c(O)[nH]c3ccccc23)[nH]c2ccccc12`, the period change in experiment [1] is -0.845 h (active). In experiment [2], the survival was 71.6 (inactive). The parasite load remaining in experiment [3] is 33.5% (inactive). Besides, the viability in [3] was 168%. Further, in [4], the inhibition is 0% (inactive). Besides, the fluorescence ratio (interference) in [5] was 1 (inactive). In addition, the remaining activity in experiment [6] was 116% (inactive). In addition, the fold change in experiment [7] (setting [14]) was 1.02 (inactive) and 0.941 (inactive) and 1.27 (inactive); in experiment [7] (setting [15]) it was 0.96 and 0.857 and 0.731. Further, the cell count was 1220 and 814 and 1460 in experiment [7] (setting [16]); 1200 and 866 and 1140 in experiment [7] (setting [17]). Besides, in experiment [8], the fold fluorescence was 9.39 [at 180.3 µM] (inactive). Moreover, in experiment [9], the result was active. Also, the z-score in [10] is -1.48 (inactive) and -0.805 (inactive).

With `CC(C)N(CCC(=O)c1ccc2ccccc2c1)Cc1ccccc1`, the period change in [1] was 0 h (inactive). Further, the parasite load remaining in [3] was 28.5% (inactive). Besides, the viability in experiment [3] was found to be 88.8%. For the same compound, in [4], the inhibition is -3% (inactive). Also, the fluorescence ratio (interference) in experiment [5] is 0.9 (inactive). Also, the remaining activity in experiment [6] was 113% (inactive). The fold change was 1.13 (inactive) and 0.795 (inactive) and 0.953 (inactive) in experiment [7] (setting [14]); 1 and 0.533 and 0.643 in experiment [7] (setting [15]). The cell count in experiment [7] (setting [16]) was 10100 and 6810 and 7420; in experiment [7] (setting [17]), 8940 and 8570 and 7790. Also, the result in experiment [9] was inactive. Also, the z-score is -0.331 (inactive) in experiment [11] (MELAS cybrid survival, CellTiter-Glo 48 h, stronger effect = higher value); -0.0503 in experiment [11] (Rieske KO mouse fibroblast survival, CellTiter-Glo 72 h); -1.29 (inactive) and -0.82 (inactive) in experiment [10].

Consider `CNC(=O)[C@H]1O[C@@H](n2cnc3c(NCc4cccc(I)c4)nc(Cl)nc32)[C@H](O)[C@@H]1O`, for which, in [6], the remaining activity is 96.8% (inactive). The fold change in experiment [7] (setting [14]) is 0.954 (inactive); in experiment [7] (setting [15]), 0.816. In addition, the results for the cell count in [7] (setting [16]) and in [7] (setting [17]) were 5880 and 6160, respectively. Further, the z-score in [10] was -0.4 (inactive).

Take `C[C@@H](N)C1CCC(C(=O)Nc2ccncc2)CC1` (some centres not stated): in [3], the parasite load remaining was 75.2% (inactive). For the same compound, the viability was 142% in [3]; 112% (inactive) in experiment [13] (at 0.000305 µM, OCI-C5x cells, with rucaparib 10 µM, 100% = cells with rucaparib alone); 113% (inactive) in experiment [13] (at 0.000305 µM, OCI-C5x cells, without rucaparib); 93.5% (active) in [13] (at 0.000305 µM, OCI-P5x cells, with rucaparib 20 µM, 100% = cells with rucaparib alone); 93.7% (active) in [13] (at 0.000305 µM, OCI-P5x cells, without rucaparib); 112% (inactive) in [13] (at 0.00122 µM, OCI-C5x cells, with rucaparib 10 µM, 100% = cells with rucaparib alone). The viability in experiment [13] (at 0.00122 µM, OCI-C5x cells, without rucaparib) was 109% (inactive); in [13] (at 0.00122 µM, OCI-P5x cells, with rucaparib 20 µM, 100% = cells with rucaparib alone), 96.3% (active); in [13] (at 0.00122 µM, OCI-P5x cells, without rucaparib), 92.8% (active); in experiment [13] (at 0.00488 µM, OCI-C5x cells, with rucaparib 10 µM, 100% = cells with rucaparib alone), 115% (inactive); in experiment [13] (at 0.00488 µM, OCI-C5x cells, without rucaparib) it was 112% (inactive); in experiment [13] (at 0.00488 µM, OCI-P5x cells, with rucaparib 20 µM, 100% = cells with rucaparib alone), 99.1% (active). For the same compound, the viability in experiment [13] (at 0.00488 µM, OCI-P5x cells, without rucaparib) was 96.4% (active); in [13] (at 0.0195 µM, OCI-C5x cells, with rucaparib 10 µM, 100% = cells with rucaparib alone) it was 106% (inactive); in experiment [13] (at 0.0195 µM, OCI-C5x cells, without rucaparib) it was 112% (inactive); in experiment [13] (at 0.0195 µM, OCI-P5x cells, with rucaparib 20 µM, 100% = cells with rucaparib alone) it was 89.2% (active); in [13] (at 0.0195 µM, OCI-P5x cells, without rucaparib) it was 102% (inactive); in experiment [13] (at 0.0781 µM, OCI-C5x cells, with rucaparib 10 µM, 100% = cells with rucaparib alone), 113% (inactive). In addition, the viability in experiment [13] (at 0.0781 µM, OCI-C5x cells, without rucaparib) is 107% (inactive); in [13] (at 0.0781 µM, OCI-P5x cells, with rucaparib 20 µM, 100% = cells with rucaparib alone) it was 96.5% (active); in experiment [13] (at 0.0781 µM, OCI-P5x cells, without rucaparib), 102% (inactive); in experiment [13] (at 0.313 µM, OCI-C5x cells, with rucaparib 10 µM, 100% = cells with rucaparib alone), 106% (inactive); in [13] (at 0.313 µM, OCI-C5x cells, without rucaparib), 120% (inactive); in experiment [13] (at 0.313 µM, OCI-P5x cells, with rucaparib 20 µM, 100% = cells with rucaparib alone), 99.7% (active). In addition, the viability is 97.9% (active) in [13] (at 0.313 µM, OCI-P5x cells, without rucaparib); 117% (inactive) in experiment [13] (at 1.25 µM, OCI-C5x cells, with rucaparib 10 µM, 100% = cells with rucaparib alone); 113% (inactive) in experiment [13] (at 1.25 µM, OCI-C5x cells, without rucaparib); 106% (inactive) in experiment [13] (at 1.25 µM, OCI-P5x cells, with rucaparib 20 µM, 100% = cells with rucaparib alone); 102% (inactive) in experiment [13] (at 1.25 µM, OCI-P5x cells, without rucaparib); 110% (inactive) in experiment [13] (at 5 µM, OCI-C5x cells, with rucaparib 10 µM, 100% = cells with rucaparib alone). Also, the viability in experiment [13] (at 5 µM, OCI-C5x cells, without rucaparib) was 107% (inactive); in experiment [13] (at 5 µM, OCI-P5x cells, with rucaparib 20 µM, 100% = cells with rucaparib alone), 94.4% (active); in experiment [13] (at 5 µM, OCI-P5x cells, without rucaparib) it was 99.6% (active). For the same compound, the remaining activity in [6] was 114% (inactive). The fold change in experiment [7] (setting [14]) is 0.864 (inactive) and 0.892 (inactive); in experiment [7] (setting [15]) it was 0.978 and 1.24. The cell count in experiment [7] (setting [16]) was 4720 and 9420; in experiment [7] (setting [17]), 5470 and 10600; in experiment [12], 7180. The compound also came in with an SSMD in experiment [12] of 3.4. Also, in [12], the plate-normalised HSF1 focus index was 1.19 (inactive). The z-score in [10] was -0.445 (inactive).

Usually viability stands for a read-out of living cells in per cent, often relative to untreated cells. As usually defined, the inhibition is the relative decrease from the control value, in per cent. One may read the remaining activity as the signal under treatment as a percentage of the control signal.

These data come from PubChem BioAssay.
